# Source: PubChem (National Center for Advancing Translational Sciences (NCATS))
# Compounds with a hit are over-represented: about 0.95% of the library has one in this group of screens.
# A647 fluor = A647 region autofluorescence. max dye-equivalent concentration, M. 59,000 tested, under 10 active. AID 592. Compound fluorescence, A647 channel (570/671 nm), Tris buffer;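 note: values scaled relative to a standard on each plate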
#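 Compound fluorescence was measured in 100 mM Tris buffer, pH 8.0, after 15 min at room temperature, using 570 nm excitation and 671 nm emission filters. Signal was normalized to a per-plate Alexa 647 standard curve and expressed as dye-equivalent concentration at each compound concentration.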
# Resorufin fluor = compound fluoresces in the resorufin spectral region | Compound fluorescence, resorufin region 547/598 nm, buffer; active compounds read high | max dye-equivalent concentration, M | hit rate 0.04% among 59,000 | AID 588
#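 Compounds in 100 mM Tris buffer, pH 8.0, incubated 15 min at room temperature, then read with 547 nm excitation and 598 nm emission filters. Fluorescence was converted to dye-equivalent concentration using an on-plate six-point resorufin standard curve.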
# Rhodamine autofl = compound autofluorescence in rhodamine spectral region; max dye-equivalent concentration, M; Rhodamine-region fluorescence, 547/598 nm, Tris buffer; active compounds read high; hit rate 0.05% among 59,000; in the data active = max dye-equivalent concentration above about 11 nM; inconclusive = between about 1.1 nM and that limit
#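 Intrinsic compound fluorescence, ex 547 / em 598 nm, CCD imager. Tris 100 mM pH 8.0; 15 min RT. Output = rhodamine dye-equivalent concentration at each compound concentration.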
# A488 autofl = compound fluoresces in the A488 spectral region. compound autofluorescence, A488 spectral region, dye equivalency; Compound Type: qHTS ECL - MLSMR. AID 591. max dye equivalency, M. hit rate 0.1% among 59,000
#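 Read-out: relative fluorescence at 480/540 nm, expressed as Alexa 488 dye-equivalent concentration from a six-point A488 standard included per plate. Conditions: 100 mM Tris, pH 8.0; 15 min incubation, room temperature.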
# Fluorescein autfl = compound fluoresces in the fluorescein spectral region | Compound autofluorescence, 480/540 nm, fluorescein-equivalent; active compounds read high | max fluorescein-equivalent concentration, M | hit rate 0.91% among 59,000; in the data active = max fluorescein-equivalent concentration above about 10 nM; inconclusive = between about 1.1 nM and that limit
#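 Normalized response (dye-equivalent concentration) derives from comparing each well's 540 nm emission, under 480 nm excitation, with plate-resident fluorescein standards. Compounds were held in 100 mM Tris, pH 8.0, for 15 min at room temperature.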
# Texas Red fluor = Texas Red region autofluorescence; max dye-equivalent concentration, M; Compound fluorescence, Texas Red channel, 547/618 nm; active compounds read high; hit rate 0.06% among 59,000; AID 587; in the data active = max dye-equivalent concentration above about 10 nM; inconclusive = between about 1.1 nM and that limit
#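 Dye-equivalent concentrations come from scaling compound signal (ex 547, em 618 nm) to six Texas Red standard concentrations run on every plate, after 15 min room-temperature incubation in pH 8.0 Tris (100 mM).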
# * marks the source's active call; other numbers are inactive results; i = inactive; ? = inconclusive; ! = not active in a repeat. Unless noted, the rule behind the calls is not given here.
SMILES,A647 fluor,Resorufin fluor,Rhodamine autofl,A488 autofl,Fluorescein autfl,Texas Red fluor
N#CC1=C(N)N2C(=C(C#N)C1c1ccccc1)Sc1ccccc12 (stereo not drawn),4.65e-08,i,i,?,4.21e-08M*,i
COc1ccccc1/C=c1\sc2nc(-c3ccncc3)nn2c1=O,1e-09,i,i,i,1.49e-08M*,i
O=C(NC12CC3CC(CC(C3)C1)C2)c1cnccn1,1.8e-09,i,i,i,1.09e-08M*,?
C[C@H]1[C@H](NC(=O)/C(=N/OC(C)(C)C(=O)O)c2csc(N)n2)C(=O)N1S(=O)(=O)O (stereo in doubt),1e-09,i,i,i,?,i
CCOC(=O)CNC(=O)c1ccc2c(c1)OCCO2,1e-09,i,i,i,i,i
CCOc1ccc(C2C(C#N)=C(N)SC(N)=C2C#N)cc1OCC,2.18e-08,i,i,i,1.43e-08M*,i
N#CC1=C(N)N(c2ccccc2)C2=C(C(=O)CCC2)C1c1ccsc1 (stereo not drawn),2.9e-09,i,i,i,i,i
O=C1N=C(O)CN1/N=C\c1ccc(-c2ccc([N+](=O)[O-])cc2)o1,1e-09,i,i,?,4.15e-08M*!,?
CN(C)c1ccc(/C=C/c2ccncc2)cc1,2.56e-08,i,i,i,1.15e-08M*,i
COC(=O)C1=CO[C@@H](C)[C@H]2CN3CCc4c([nH]c5ccccc45)[C@@H]3C[C@H]12,1.9e-09,i,i,i,1.05e-08M*!,i
CCCCCNC(=O)C(C#N)c1nc2ccccc2nc1N1CCCC1 (stereo not drawn),1e-09,i,i,2.89e-08M*,5.52e-07M*,i
CC[C@H](C)[C@@H]1O[C@]2(CC[C@@H]1C)C[C@H]1C[C@H](CC=C(C)[C@@H](O[C@H]3C[C@H](OC)[C@H](O[C@H]4C[C@H](OC)[C@H](O)[C@H](C)O4)[C@H](C)O3)[C@@H](C)C=CC=C3CO[C@@H]4[C@@H](O)C(C)=C[C@H](C(=O)O1)[C@@]34O)O2,1.2e-09,i,i,i,i,i
COc1ccc(C(=O)N2CCC3(CCCN(c4ccncc4)C3)CC2)cc1,4.5e-09,i,i,i,i,i
COc1ccc(C2=CC(c3ccc(Cl)cc3)n3cnnc3N2)cc1OC (stereo not drawn),6.17e-08,i,i,?,3.52e-08M*,i
COc1ccc(NC(=O)[C@@H]2[C@@H]3C(=O)N(C4CCCCC4)C(=O)[C@@H]3C3c4ccccc4C=CN32)cc1 (stereo partly drawn),1.8e-09,i,i,i,?,i
C=CCOC(=O)C(C#N)c1nc2ccccc2nc1N1CCN(Cc2ccccc2)CC1 (stereo not drawn),1e-09,i,i,i,?,?
CC(=O)Nc1ccc(N=Cc2nc(-c3ccc(C)cc3)oc2O)cc1,1e-09,i,i,i,1.58e-08M*,i
Cc1ccc(C2C(C#N)=C(N)SC(N)=C2C#N)c(C)c1,1.95e-08,i,i,i,1.03e-08M*,i
N#CC(C(=O)NC1CCCCC1)c1nc2ccccc2nc1N1CCN(c2ccc(F)cc2)CC1 (stereo not drawn),3e-09,i,i,2.01e-08M*,3.52e-07M*,i
CC1CN(c2nc3ccccc3nc2C(C#N)C(=O)NC2CCCCC2)CC(C)O1 (stereo not drawn),1e-09,i,i,1.44e-08M*,2.93e-07M*,i
CCCn1c(=C(C#N)C#N)s/c(=C2\C=Cc3ccccc3N2CC)c1=O,9.4e-09,?,?,i,2.1e-08M*,?
Cc1nccn1-c1c2c(c(C#N)c3nc4ccccc4n13)CCCC2,2.06e-08,i,i,i,1.4e-08M*,?
COc1ccc(-c2nc3cnc(OC)nc3n(C)c2=O)cc1,3.7e-09,i,i,i,i,i
O=C1C2=C(Nc3cc([N+](=O)[O-])ccc3N2)O[C@@H]1c1ccc([C@H]2OC3=C(Nc4ccc([N+](=O)[O-])cc4N3)C2=O)cc1,6.9e-09,i,i,i,i,i
CC(=O)Nc1ccc(S(=O)(=O)Nc2nc3ccccc3nc2Sc2nncn2C)cc1,4.6e-09,i,i,i,1.41e-08M*,i
SMILES,A647 fluor,Resorufin fluor,Rhodamine autofl,A488 autofl,Fluorescein autfl,Texas Red fluor
O=C1O[C@H](CN2CCOCC2)CN1/N=C\c1ccc([N+](=O)[O-])o1,1.1e-09,i,i,i,?,i
Oc1ccc2cccnc2c1,4.24e-08,i,i,i,1.61e-08M*,i
COc1cccc(/C=C/c2ccncc2)c1OC,2.72e-08,i,i,i,i,i
CC(=O)C1=C(C)N=c2s/c(=C/c3ccc4c(c3)OCO4)c(=O)n2C1c1ccc(N(C)C)cc1 (stereo not drawn),2.5e-09,i,i,i,i,i
N#CC1=C(N)Oc2n[nH]c(-c3cccs3)c2C1c1ccco1 (stereo not drawn),1e-09,?,?,?,1.01e-07M*,?
CN(C)c1ncc2nc(-c3cccs3)c(=O)n(CCC#N)c2n1,9.3e-09,i,i,?,3.65e-08M*,i
CCOC(=O)c1c2c(n3ccccc13)C(=O)c1ccccc1C2=O,1e-09,i,i,i,?,i
COC(=O)c1ccc(C2/C(=C(/O)c3ccc(OC)cc3)C(=O)C(=O)N2c2cc(C)on2)cc1 (stereo not drawn),2.7e-09,i,i,i,1.02e-08M*,i
COCCNC(=O)C(C#N)c1nc2ccccc2nc1N1CCCCCC1 (stereo not drawn),2.66e-08,i,i,i,?,i
CCN(CC)COC(=S)S,4.2e-09,i,i,i,i,i
c1ccc2c(-c3ccncc3)c[nH]c2c1,1e-09,i,i,i,?,i
COC1=CC(=O)C[C@@H](C)[C@@]12Oc1c(Cl)c(OC)cc(OC)c1C2=O,2.09e-08,i,i,i,i,i
Cc1cc(-c2ccco2)c(C#N)c2nc3ccccc3n12,1e-09,i,i,?,1.58e-07M*,i
COc1ccccc1CCn1c(=O)c(-c2cccc(Cl)c2)nc2cncnc21,1e-09,i,i,i,i,i
N#CC(=C(/N)Sc1ccccc1N)/C(C#N)=C(/N)Sc1ccccc1N,4.9e-09,i,i,i,?,i
CCCOc1ccc(N)cc1N,1e-09,i,i,i,1.86e-08M*,i
Cc1oc(C)c2c(=O)ccc3c(c12)OC(N)=C(C#N)C3c1ccccc1Cl (stereo not drawn),1e-09,i,i,i,1.55e-08M*,i
CC1=C(C#N)C(=O)OC(C)(C)C1,1e-09,i,i,?,5.04e-08M*,i
